Source: PubChem BioAssay (Buhrlage Lab, Dana-Farber Cancer Institute and Novartis Institutes for BioMedical Research (Cambridge, Mass))
USP10 block: inhibitors of human USP10 deubiquitinase; Ubiquitin carboxyl-terminal hydrolase 10 (Homo sapiens), Q14694; purified USP10, Ub-rhodamine fluorescence, 60 min; inhibition, % at 20 µM; 47,000 compounds, 1.1% hits
USP17 inh: inhibitors of human USP17 deubiquitinase. purified USP17, Ub-rhodamine cleavage fluorescence, 3 h. 47,000 compounds, 6.5% hits. Ubiquitin carboxyl-terminal hydrolase 17-like protein 5 (Homo sapiens), A8MUK1. inhibition, % at 50 µM
OTUD3 block: inhibitors of human OTUD3 deubiquitinase; inhibition, % at 25 µM; 47,000 compounds, 0.7% hits; OTU domain-containing protein 3 (Homo sapiens), Q5T2D3; purified OTUD3, Ub-rhodamine fluorescence, 2 h
USP8 block: inhibitors of human USP8 deubiquitinase | Ubiquitin carboxyl-terminal hydrolase 8 (Homo sapiens), P40818 | purified USP8, Ub-rhodamine cleavage fluorescence, 30 min | inhibition, % at 20 µM | 47,000 compounds, 4.2% hits
USP30 block: inhibitors of human USP30 deubiquitinase; Ubiquitin carboxyl-terminal hydrolase 30 (Homo sapiens), Q70CQ3; inhibition, % at 25 µM; 47,000 compounds, 5.3% hits; purified USP30, Ub-rhodamine cleavage fluorescence
Target sequence (Q70CQ3 whole entry, looked up): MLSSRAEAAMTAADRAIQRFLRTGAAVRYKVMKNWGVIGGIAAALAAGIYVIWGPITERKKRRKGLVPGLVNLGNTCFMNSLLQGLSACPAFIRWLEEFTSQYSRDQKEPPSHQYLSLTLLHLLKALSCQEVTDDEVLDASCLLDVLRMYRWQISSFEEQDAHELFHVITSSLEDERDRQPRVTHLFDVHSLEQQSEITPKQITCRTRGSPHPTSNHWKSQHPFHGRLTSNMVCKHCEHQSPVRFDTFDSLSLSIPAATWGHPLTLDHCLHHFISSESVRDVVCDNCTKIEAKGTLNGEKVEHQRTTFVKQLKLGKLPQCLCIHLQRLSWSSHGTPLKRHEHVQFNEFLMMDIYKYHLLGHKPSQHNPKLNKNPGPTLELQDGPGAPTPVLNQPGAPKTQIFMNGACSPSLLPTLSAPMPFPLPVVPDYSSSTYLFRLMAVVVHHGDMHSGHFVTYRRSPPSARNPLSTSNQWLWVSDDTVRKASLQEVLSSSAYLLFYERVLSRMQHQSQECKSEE
USP28 block: inhibitors of human USP28 deubiquitinase; 47,000 compounds, 3% hits; AID 1645857, 2021; inhibition, % at 25 µM; purified USP28, Ub-rhodamine cleavage fluorescence, 30 min
Numbers stand for hits; – = inactive; · = no result given. Rows were chosen to be rich in hits. Some 13% of all compounds tested hit in one or more screens of this group. No stated cut-off is given here; in the data, active means inhibition above about 30%; inactive means the rest.

SMILES	USP10 block	USP17 inh	OTUD3 block	USP8 block	USP30 block	USP28 block
Cc1nc(-c2ccc(C)c(S(=O)(=O)NC(C)C(=O)Nc3ccc(C)c(F)c3)c2)no1 (centres undefined)	–	–	–	–	35.6	–
CCN(c1ccc(OC)cc1)S(=O)(=O)N1CCCC(C(=O)NCc2ccccc2)C1 (centres undefined)	–	–	–	–	–	–
O=C1COc2ccc(C(=O)Nc3cccc4ncccc34)cc2N1	–	37	–	–	–	–
COc1ccc(CCNC(=O)c2cnn(-c3ccc(F)cc3)c2C2CCNCC2)c(OC)c1	–	–	–	–	–	–
COc1ccc(Cl)cc1NC(=O)c1ccc(S(=O)(=O)N2CCCCC2)cc1	–	–	–	–	–	–
CN1C(=O)OC[C@@H]2CCN(C(=O)Nc3ccc(C(=O)O)cc3)C[C@H]21	–	–	–	–	–	–
O=C(Nc1cc(F)c2nc(N3CCOCC3)ccc2c1)C1CCCC1	–	–	–	57	–	–
Cc1cccc(OCc2cc(-c3ccccc3)no2)c1C	–	–	–	–	–	48
CN(Cc1ccc2c(c1)OCO2)C(=O)Cn1cnc2sc(-c3ccccc3)cc2c1=O	–	–	–	55	–	–
O=C(Cn1nc(C2CC2)cc1C(=O)N1CCCC1)Nc1ccccc1	–	–	–	–	–	–
Cc1ccc(NC(=O)CCc2nc(CSc3nnc(-c4cccc(C)c4)o3)no2)cc1	–	–	–	–	–	–
CC1=C(c2ccc(F)cc2)S(=O)(=O)NC1=NCC(=O)Nc1ccc(F)cc1	–	–	–	–	52.2	–
Cc1cc(C)n(-c2ccc(C(=O)NCc3cn4cc(C(F)(F)F)cc(Cl)c4n3)cc2)n1	–	36.7	–	–	–	–
CCc1nc(SCc2nc(N)nc(Nc3ccccc3)n2)n[nH]1	–	–	–	76	–	–
CCNC(=O)c1cccc(NC(=O)c2cc(Cl)c3c(c2)OCO3)c1	–	–	–	–	–	31
CCOC(=O)C1CCN(C(=O)c2ccc3c(c2)NC(=O)C2CCCN32)CC1 (centres undefined)	–	73	–	93	–	–
COc1nc2c(c(-c3ccco3)c1C#N)Cc1cc(NC(C)=O)ccc1-2	–	39	–	66	–	–
Cc1ccc(CNC(=O)c2cccc(-c3nc(-c4ccccc4)no3)c2)o1	–	–	–	–	–	–
O=c1c2ccccc2c2ccccc2c(=O)n1-c1ccc2c(c1)OCO2	–	–	–	–	–	–
O=C(c1ccc(Cl)cc1)N(c1ccccn1)C1CCCCC1	71	87	44	54	81	48
O=C(NCc1ccc(F)cc1)c1cccc(Nc2nc3ccccc3n3cnnc23)c1	37.6	71.7	66.9	–	80.3	74.8
COc1ccc(C2CC(c3ccccc3O)=NC3(CCN(C(C)=O)CC3)N2)cc1 (centres undefined)	–	·	–	–	–	–
N#Cc1ccc(NCC(=O)Nc2ccc3c(c2)OCCO3)cc1	–	–	–	–	–	–
COc1ccccc1NC(=O)NC1CCN(c2ccccc2)C1=O (centres undefined)	–	–	–	–	–	–
CCC(C)n1c(-c2ccccc2F)nc2nc3ccccc3nc21 (centres undefined)	–	–	–	–	35.4	36.8
SMILES	USP10 block	USP17 inh	OTUD3 block	USP8 block	USP30 block	USP28 block
Cc1nc2ccc(NS(=O)(=O)c3cccs3)cc2nc1C	–	–	–	–	–	–
Cc1ccc(-c2nc(N3CCCC(O)C3)ncc2-c2cnccn2)s1 (centres undefined)	–	73	–	–	–	–
COc1cccc(C(=O)N2CCC[C@@H]2Cn2nnc3c(=O)[nH]c(C)nc32)c1	–	–	–	–	–	–
CN(C(=O)C1(c2ccccc2)CC1)c1nc2c(s1)CCc1occc1-2	–	–	–	–	–	–
O=C(Cn1ccc2ccc([N+](=O)[O-])cc21)NCc1ccc2c(c1)OCO2	–	–	–	–	–	–
COc1cc2c(=O)c(C(=O)c3ccc(F)cc3)cn(CC(=O)Nc3ccc(F)cc3)c2cc1OC	–	33	–	–	–	–
CCCS(=O)(=O)Nc1ccc(-c2ccc3nnc(C)n3n2)cc1	–	–	–	–	–	–
O=C(Cn1cnc2ccccc21)Nc1ccc2c(c1)CCC2	–	32	–	–	53	–
COc1ccc(C2CC(=O)C3=C(C2)Nc2ccccc2N(C(=O)CC(C)C)C3c2cccnc2)cc1 (centres undefined)	–	–	–	–	–	–
CC(=O)c1cc2c(cc1NC(=O)c1cc(S(=O)(=O)N3CCCC3)cn1C)OCO2	–	–	–	–	–	–
CC1Cc2cc(C(=O)NCc3ccc4c(c3)OCCCO4)ccc2O1 (centres undefined)	–	–	–	–	–	–
O=C(Nc1ccc2n[nH]nc2c1)c1ccc(Cl)c(Cl)c1	–	51	40	–	53	–
Cc1ccccc1CNC(=O)c1c(O)c2cnn(Cc3ccccc3)c2[nH]c1=O	–	–	–	–	–	–
O=c1[nH]c2c(cnn2Cc2ccccc2)c(O)c1-c1nc(-c2ccccc2F)no1	–	–	–	–	–	–
Cc1cccc(-c2noc(-c3nn(CC(=O)NC4CC4)c4ccccc34)n2)c1	–	–	–	–	–	–
CN1CC2N(C(=O)NCc3ccccc3)C3CCC2(CC3)OC1=O (centres undefined)	–	–	–	–	–	–
CCOC(=O)c1c(C)oc2ncnc(N(CCO)c3ccccc3)c12	–	–	–	–	–	–
Cc1nccc(N2CCC(c3c(C(=O)N(C)C)sc4nccnc34)CC2)n1	–	–	–	–	30	–
O=C(CC1CCCC1)Nc1cc(F)c2nc(N3CCOCC3)ccc2c1	–	–	–	71	–	–
Cn1cccc1C(=O)N1CCC(n2c(C(F)(F)F)nc3ccccc32)CC1	–	–	–	–	–	–
Cc1c(-c2noc(-c3ccncc3)n2)nnn1-c1ccccc1	–	–	–	–	31.2	–
Cc1nc(C)c(-c2ccc(SCC(=O)Nc3ccc4c(c3)OCCO4)nn2)s1	–	–	–	–	–	–
CCOC(=O)c1ccc(NC(=O)Cn2cnc3c(nc4n3CCCCC4)c2=O)cc1	–	–	–	–	49	–
COc1ccc(NC(=O)CSc2nc(-c3ccc4c(c3)OCO4)ccc2C#N)cc1OC	–	33	–	–	–	–
